# Screens: PubChem BioAssay, National Center for Advancing Translational Sciences (NCATS)
# Rab9 promoter act: qHTS Assay for Rab9 Promoter Activators | Potency, µM (doses to about 9.22 µM), inactives show at the top dose activation, negative = inhibition, usual class: activators | 2.8% of 320,000 active | Huh7 Rab9 promoter-luciferase reporter, luminescence, 24 h; further: % of control where 0% means no effect; nearly all actives have a fitted effect of over 60% in size
#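 Huh7 cells stably carrying a Rab9 promoter-luciferase reporter, 1500 cells per well in OP-MEM I with 10% FBS, treated with compound 24 hours at 37C. Luciferase activity read by luminescence after 10 minutes with Amplite reagent.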
# ELG1 genotoxic: qHTS screen for small molecules that induce genotoxicity in human embryonic kidney (HEK293T) cells expressing luciferase-tagged ELG1; HEK293T ELG1-luciferase reporter, luminescence, 16 h; Potency, µM (series often up to 46 µM), for inactives: at the highest dose activity change, positive = activation, most hits filed as activators; 1.3% of 330,000 active; further: % of control where 0% means no effect; nearly all actives have a fitted effect of over 60% in size
#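 HEK293T cells expressing luciferase-tagged ELG1 were treated with compound or DMSO for 16 hr at 37°C. Luciferase activity was then read after 30 min with ONE-Glo at room temperature; rising signal flags genetic stress.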
# ELG1 repair inh: qHTS screen for small molecules that inhibit ELG1-dependent DNA repair in human embryonic kidney (HEK293T) cells expressing luciferase-tagged ELG1; HEK293T ELG1-luciferase reporter, luminescence, 16 h; DNA damage induced by 5-fluorouridine; Potency, µM (top dose mostly 46.1 µM), for inactives: top-dose activity change, negative = inhibition, usual class: inhibitors; 2.3% of 330,000 active; AID 504467, 2011; further: on the % scale 0 is the no-effect control and ±100 the full control effect; nearly all actives have a fitted effect of over 55% in size
#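 Reporter activity after DNA damage by 5-fluorouridine is monitored. Compound-treated cells incubate 16 hr at 37 °C, then ONE-Glo is added for 30 min before luminescence reading.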
# FLuc modulator: qHTS profiling assay for firefly luciferase inhibitor/activator using purifed enzyme and Km concentrations of substrates (counterscreen for miR-21 project) | Luciferin 4-monooxygenase (Photinus pyralis), P08659 | AID 588342, 2011 | Potency, µM (highest dose often 57.5 µM), for the others: at the top dose activity change, negative = inhibition, hits mostly inhibitors | purified FLuc, Km substrates, luminescence inhibition | 6.9% of 360,000 active;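 further: plate controls were vehicle for no effect and reference inhibitor for full effect; nearly all actives have a fitted effect of over 55% in size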
# Target sequence (P08659 whole entry, looked up): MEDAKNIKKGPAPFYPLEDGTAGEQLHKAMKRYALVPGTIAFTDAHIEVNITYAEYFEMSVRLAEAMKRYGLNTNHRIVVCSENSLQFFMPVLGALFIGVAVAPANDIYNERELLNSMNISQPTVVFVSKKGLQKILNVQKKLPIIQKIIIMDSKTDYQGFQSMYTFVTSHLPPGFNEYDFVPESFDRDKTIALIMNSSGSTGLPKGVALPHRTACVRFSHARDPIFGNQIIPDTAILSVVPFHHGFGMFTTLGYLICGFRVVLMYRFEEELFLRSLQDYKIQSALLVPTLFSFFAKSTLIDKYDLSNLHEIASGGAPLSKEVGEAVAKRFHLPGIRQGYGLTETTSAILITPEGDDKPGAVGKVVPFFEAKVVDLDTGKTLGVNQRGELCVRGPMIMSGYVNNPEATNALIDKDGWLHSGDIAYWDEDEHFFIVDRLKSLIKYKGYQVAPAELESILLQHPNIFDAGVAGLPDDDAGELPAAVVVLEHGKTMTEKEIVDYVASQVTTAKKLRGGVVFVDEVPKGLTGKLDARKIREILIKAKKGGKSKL
#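 Biochemical qHTS of compounds, final roughly 60 µM downward over six points, against 10 nM purified firefly luciferase using Km concentrations of substrates (10 uM D-luciferin, 10 uM ATP) in Tris acetate pH 7.5 buffer; luminescence output.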
# SMN2 splice up: qHTS Assay for Enhancers of SMN2 Splice Variant Expression; AID 1458, 2008; HEK293 SMN2-luciferase splicing reporter, luminescence, 30-36 h; 2.8% of 210,000 active; Potency, µM (series often up to 46.1 µM), without a hit: top-dose activity change, positive = activation, most hits filed as activators; further: % of control where 0% means no effect; nearly all actives have a fitted effect of over 55% in size
#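 HEK293 cells carry an SMN2 […]–luciferase reporter in which exon 7 inclusion puts luciferase in frame. Cells were plated 10-12 h before compound addition, then incubated 30-36 h at 37C. ONE-Glo luminescence was read; sodium butyrate at 4.5 mM final served as control.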
# NPC1 promoter act: qHTS Assay for NPC1 Promoter Activators; Huh7 NPC1 promoter luciferase reporter, 24 h; 2.4% of 320,000 active; Potency, µM (highest dose often 9.22 µM), without a hit: at the top dose activation, most hits filed as activators; further: % of control where 0% means no effect; nearly all actives have a fitted effect of over 60% in size
#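 Luciferase expression driven by the NPC1 promoter was measured in stably transfected Huh7 cells after a 24 h compound incubation, using a luciferase reagent and a luminescence read.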
# Starred values were filed as active, the others as inactive; ? = inconclusive; / = not tested or not shown; [ ] = remark or other dose. A selection: hits, their analogues and other compounds. The true share with any hit is near 9.3%. The call rests on the fitted dose curve; in most records, active means well fitted curve in the direction sought with a large enough effect; inconclusive means small, poorly fitted or top-dose-only effect, or another doubt; inactive means no such curve, though single readings can be large; an effect the other way counts as inactive or inconclusive. Potency means the concentration at half of the fitted maximal effect.
SMILES,Rab9 promoter act,ELG1 genotoxic,ELG1 repair inh,FLuc modulator,SMN2 splice up,NPC1 promoter act
COc1cccc(-c2cc(N3C(=O)Nc4ccccc4N3O)n[nH]2)c1,-2.6%,0.7%,?,15.1µM*,-5.6%,3.8%
CCOc1ccc(/C=C/c2nc3ccccc3n2S(=O)(=O)c2cccc(Cl)c2)cc1,/,/,/,0.953µM*,5.01µM*,/
N#Cc1cc2ccccc2nc1SCc1ccccn1,2.2%,7.31µM*,?,16.9µM*,11.2µM*,-1.0%
CCOC(=O)C1(Cc2cccc(OC)c2)CCCN(C(=O)CNC(C)=O)C1 (configuration not stated),3.16µM*,?,?,15.1µM*,/,?
CCCCN(C)C(=O)c1cc2cc3ccc(OC)cc3nc2o1,3.55µM*,?,?,3.79µM*,/,3.98µM*
c1ccc(-c2cc(N3CCCCCC3)n[nH]2)cc1,?,16.4µM*,?,21.3µM*,?,?
Cc1ccc(CNS(=O)(=O)c2ccc3c(c2)n(C)c(=O)n3C)cc1,-5.8%,-1.7%,8.2µM*,0.4%,/,-11.2%
CCC(=O)Nc1ccc(-c2nc3ncccc3o2)cc1C,/,/,/,-17.8%,?,/
c1csc(-c2nnc3ccccn23)c1,1.8%,-0.9%,-5.2%,-2.9%,0.0028µM*,0.0%
Cc1cc(C)cc(NC(=O)Cn2c(SCc3cc(C)ccc3C)nc3ccncc32)c1,11.5%,15.5%,?,-1.4%,-3.8%,10.2%
Oc1cccc(/C=N/c2c(-c3ccco3)nc3ccccn23)c1,?,?,?,6.01µM*,24.4%,?
CCOC(=O)N1CCN(C(=O)CSc2nnc(COc3ccccc3)o2)CC1,-0.2%,-0.4%,-1.3%,3.5%,3.98µM*,-0.5%
Cc1cc2nc(-c3ccccn3)c(-c3ccccn3)nc2cc1C,13.6%,?,?,4.78µM*,/,?
COc1ccc(C)cc1-n1nnnc1SCC(=O)c1ccc2c(c1)OCCO2,4.7%,-3.8%,6.7%,16.9µM*,-1.0%,4.2%
N#Cc1ccccc1S(=O)(=O)N1CCN(c2nc(-c3cccnc3)nc3ccccc23)CC1,-9.0%,-5.8%,?,-0.6%,/,-2.7%
C=CCn1c(SCC(=O)NCCOC)nnc1-c1cc2c(s1)CCC(CC)C2 (configuration not stated),-7.2%,-1.2%,?,9.53µM*,10.9%,-4.2%
CCN(C(=O)COC(=O)c1ccc([N+](=O)[O-])o1)c1cccc2ccccc12,/,-0.2%,-3.0%,/,/,/
Cc1cc(F)ccc1S(=O)(=O)N1CCCOC1CNC(=O)C(=O)NCc1cccnc1 (configuration not stated),1.8%,0.3%,2.5%,5.4%,/,1.0%
Cc1c(Cl)cccc1NC(=O)CSc1ncc2c(n1)-c1ccccc1N(C)S2(=O)=O,/,/,/,3.8%,/,/
CC(=O)N1c2ccccc2C(=O)C1N1CCN(c2cc(Cl)ccc2C)CC1 (configuration not stated),/,/,/,-9.7%,/,/
NS(=O)(=O)c1ccc(CCNCc2ccccc2OCc2ccc(F)cc2)cc1,-2.4%,-7.4%,11.6µM*,1.2%,/,-8.9%
COC(=O)Cc1c(C)nc2nc(-c3ccccc3)[nH]n2c1=O,2.5%,7.3%,16.3%,16.9µM*,23.9%,7.8%
COc1cc(CC(=O)OCC(=O)Nc2ccc3c(c2)OCO3)cc(OC)c1OC,-1.3%,-3.8%,-1.3%,-12.5%,5.2%,0.7%
O[C@@H]1COC(Nc2ccc(N=Nc3ccccc3)cc2)C[C@@H]1O (some centres not stated),3.16µM*,?,?,0.338µM*,/,?
Cc1ccc(NC(=O)C2=CC=CN3CCS(=O)(=O)N=C23)cc1,1.9%,11.9%,?,?,/,9.4%
SMILES,Rab9 promoter act,ELG1 genotoxic,ELG1 repair inh,FLuc modulator,SMN2 splice up,NPC1 promoter act
CCOC(=O)c1cnc(NCc2ccccc2)nc1C,?,14.6µM*,?,?,10.5%,25.0%
CCn1c(C)[n+](Cc2ccccc2)c2ccc(Cl)cc21,0.4%,-10.7%,14.6µM*,-6.2%,-25.3%,1.9%
CC(=O)N1CCC(=NNc2nc3ccccc3[nH]2)CC1,-6.3%,3.4%,?,?,?,0.6%
O=c1oc2ccccc2cc1-c1nc(-c2ccccc2)no1,1.12µM*,?,?,0.536µM*,11.2µM*,0.447µM*
COc1cccc(N2CC(NC(=O)c3ccc(S(=O)(=O)N4CCCCC4)cc3)CC2=O)c1 (configuration not stated),/,/,/,1.2%,/,/
COc1ccc(CCNC(=O)CSc2nnnn2-c2cccc(C(C)=O)c2)cc1OC,/,/,/,-8.6%,-13.4%,/
CC(=O)Nc1cccc(OCCCNC(=O)c2ccc(F)cc2)c1,20.6%,3.6%,?,?,/,3.5%
CCOC(=O)NC(=O)COC(=O)c1ccc(Sc2ncn[nH]2)c([N+](=O)[O-])c1,0.1%,0.3%,-14.9%,-2.2%,-4.8%,-1.7%
Cc1ccc(/C=N/c2sc3c(c2C#N)CCC3)o1,1.7%,?,?,1.35µM*,3.6%,5.9%
O=C(/C=C/Nc1ccc(F)c(F)c1)c1ccc(Br)cc1,2.51µM*,?,?,1.51µM*,12.6µM*,2µM*
Cc1ccc(-c2csc3ncnc(N4CCN(S(=O)(=O)c5cccs5)CC4)c23)cc1,-5.9%,-11.0%,?,1.9%,/,-3.7%
COc1ccccc1-n1cc(C(=O)NCC(=O)N2CCN(c3ccccn3)CC2)c2ccccc2c1=O,17.2%,12.1%,?,3.38µM*,/,16.1%
Cc1ccc(CNC(=O)c2cccc(-n3cnc4cccnc43)c2)cc1,/,/,/,2.2%,/,/
Clc1cccc(Cl)c1/C=C/c1ccn[nH]1,8.2%,11.2%,-8.8%,16.9µM*,/,-20.9%
COc1cccc(C(=O)Nc2cccc(NC(C)=O)c2)c1,-1.4%,3.2%,?,?,-1.4%,-4.8%
Nc1nc2sc3c(c2cc1C(=O)N1CCOCC1)CCCC3,9.7%,3.4%,?,16.9µM*,4.0%,7.7%
Cc1ccc(C(=O)O/N=C(\N)c2ccc(Br)cc2)cc1,28.9%,12.6µM*,?,2.39µM*,10.0%,28.1%
O=C1Nc2ccccc2C1(O)C/C(=N/O)c1ccccc1 (configuration not stated),1.4%,-0.2%,8.1%,0.7%,22.1%,-0.7%
O=C(Nc1cccc(Cl)c1)c1ccccc1,?,16.4µM*,?,13.5µM*,/,?
O=C(CCC(=O)Nc1cccc(Cl)c1)N/N=C/c1cc([N+](=O)[O-])ccc1O,1.8%,1.3%,?,?,27.8%,-2.4%
CCCCN(C(=O)C1CCCO1)c1c(N)n(CCC)c(=O)[nH]c1=O (configuration not stated),/,2.9%,-1.3%,/,/,/
CCOc1ccc(S(=O)(=O)N(C)c2ccc(OCC(=O)NCCc3ccc(OC)cc3)cc2)cc1,-2.5%,-7.1%,?,-0.8%,/,-4.5%
